The text below walks through data of the OligoGym collection.
Further: reference of the scale not given here.

The target in one assay is C15orf39. The experiment in a line: pooled miR-30 sensor sort-seq; sequence = guide strand. The note with it: shRNA.
TTGTCAATGACAGGCATTGGTG: the sensor-assay potency score (higher = more potent) was -1.34.

Take TGGTGCTTCTGTGTCTATCTTT: the sensor-assay potency score (higher = more potent) is -0.327.

As for TAGAGAGAGAGGTCATCCCGGG, the sensor-assay potency score (higher = more potent) was -0.132.

ATAGAGAGAGAGGTCATCCCGG: the sensor-assay potency score (higher = more potent) is -0.641.

For TTGTCCTGACCTTCACTGGTGG, the sensor-assay potency score (higher = more potent) is -0.545.

Consider TACCGGTAGAGTACAAGGGTGG, for which the sensor-assay potency score (higher = more potent) is -0.811.

Regarding TACACAGTCGCGCCACTGCAGG, the sensor-assay potency score (higher = more potent) was -1.54.

For the sequence ATAAGGAAAACTCAGTGTCTGG, the sensor-assay potency score (higher = more potent) is -1.35.

Take TTCAGCATGCGTGAGGTGCAGC: the sensor-assay potency score (higher = more potent) is -0.396.

Consider TTTGTCCTGACCTTCACTGGTG, for which the sensor-assay potency score (higher = more potent) was -0.221.

For the sequence TGGAGCTTCTCTTTCCTGCAGC, the sensor-assay potency score (higher = more potent) is -0.965.

A further assay concerns the target C15orf42. The assay is described as above. The note with it: shRNA.
As for TTGGTCTGACTTATCTTGCTGG, the sensor-assay potency score (higher = more potent) was -0.193.

In the case of TATACTATCCACAACATCTGAG, the sensor-assay potency score (higher = more potent) was 0.285.

TACAACATGATTTCTCCTGTGG had a sensor-assay potency score (higher = more potent) of 0.642.

The sequence TTGATTTACAAGACAATAGGAG yielded a sensor-assay potency score (higher = more potent) of 0.136.

With TTCTTGATGAGCTATAGTGGAT, the sensor-assay potency score (higher = more potent) is -1.03.

TTTACTCTTACTAACTTCTGAA displayed a sensor-assay potency score (higher = more potent) of 0.249.

Turning to TTTAGGAACATTTTAACGGTTG, the sensor-assay potency score (higher = more potent) is -0.0807.

For TTCAATTTGTCGAAGATTCTGT, the sensor-assay potency score (higher = more potent) is 0.525.

TTCAACATCTTTAAGGAACGGC registered a sensor-assay potency score (higher = more potent) of 0.686.

In turn, TTAGTGATCTCTTTGAAGGGGA yielded a sensor-assay potency score (higher = more potent) of 0.326.

Sequence TAGGTTTAGAACTTCTTAGTGT returned a sensor-assay potency score (higher = more potent) of 0.687.

In the case of TTCATCTTCTGTCTCACTGGAG, the sensor-assay potency score (higher = more potent) turned out to be 0.162.
